PubChem BioAssay (Tox21)
A number with no mark means an inactive call. Inconclusive results are not listed. Where a call stands in place of a potency, no number is given. Activity calls are given as the source filed them. Unless noted, calls come from the whole dose curve; as a rule, active = well fitted curve in the direction sought with a large enough effect in the repeat runs; inconclusive = weak or mixed curves; inactive = no such curve, though single readings can be large; an effect the other way counts as inactive or inconclusive.

Columns and labels:
[1] = qHTS assay to identify small molecule agonists of the sonic hedgehog signaling (Shh) pathway - cell viability counter screen (AID 1259366); note: nearly all actives have a fitted effect of over 50% in size
Outline: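 Stable Gli1-Luc NIH/3T3 clone, 2,000 cells/well. Compound exposure 24hr at 37C. Read-out: CellTiter-Fluor fluorescence.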

[2] = qHTS assay to identify small molecule antagonists of the sonic hedgehog signaling (Shh) pathway - cell viability counter screen (AID 1259367); note: nearly all actives have a fitted effect of over 55% in size
Outline: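 Viability was read by CellTiter-Fluor fluorescence in the same wells, reagent added 23 hr into compound treatment and incubated 1 hr at 37C. The 3T3 Gli1-Luc reporter cells (2,000/well) received conditioned medium after compound and ran 24 hr.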

[3] = qHTS assay to identify small molecule agonists of the sonic hedgehog signaling (Shh) pathway (AID 1259368; calls by dose curve;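 note: NIH/3T3-derived 3T3Gli1-Luc cells carrying a stable Gli1-driven firefly luciferase reporter; series mostly up to about 92 µM; nearly all actives have a fitted effect of over 15% in size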)
Outline: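 Following a 24 hr incubation with DMSO-dissolved compounds at 37 C, 5% CO2, Gli1-Luc NIH/3T3-derived cells received luciferase reagent for 30 min at room temperature prior to luminescence measurement.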

[4] = qHTS assay to identify small molecule antagonists of the sonic hedgehog signaling (Shh) pathway (AID 1259369; calls by dose curve; note: nearly all actives have a fitted effect of over 45% in size)
Outline: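 Read-out is luminescence from a firefly luciferase gene controlled by the Gli1 response element, in 3T3Gli1-Luc cells pre-incubated 4hr then exposed to compounds and conditioned medium for 24hr.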

[5] = molecular target: Estrogen receptor beta (Homo sapiens) (UniProt Q92731); assay: qHTS assay to identify small molecule agonists of the estrogen receptor beta (ER-beta) signaling pathway (AID 1259377; active = well fitted activation curve with a large enough effect in the signal ratio in the repeat runs, not every such curve was filed as active; the % refers to the signal ratio)
Sequence of Estrogen receptor beta (Homo sapiens) (Q92731 whole entry, looked up): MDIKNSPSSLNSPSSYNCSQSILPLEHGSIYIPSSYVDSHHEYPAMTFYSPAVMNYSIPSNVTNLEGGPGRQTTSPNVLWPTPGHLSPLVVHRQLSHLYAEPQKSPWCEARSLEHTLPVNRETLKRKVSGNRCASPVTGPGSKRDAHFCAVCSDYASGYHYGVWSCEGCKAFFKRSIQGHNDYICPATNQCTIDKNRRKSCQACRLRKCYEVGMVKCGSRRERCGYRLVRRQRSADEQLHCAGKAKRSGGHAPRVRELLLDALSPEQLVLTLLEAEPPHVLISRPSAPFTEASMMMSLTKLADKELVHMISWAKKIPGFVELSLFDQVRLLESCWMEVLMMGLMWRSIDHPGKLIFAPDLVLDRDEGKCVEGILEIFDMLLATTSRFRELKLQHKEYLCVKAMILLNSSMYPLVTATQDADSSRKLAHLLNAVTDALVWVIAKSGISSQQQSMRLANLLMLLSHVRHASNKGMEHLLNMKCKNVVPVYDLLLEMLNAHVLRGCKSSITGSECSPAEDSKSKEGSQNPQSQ
Outline: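 Measured by fluorescence intensity from a B/G FRET beta-lactamase substrate (2 h, room temperature) in ER-beta-UAS-bla HEK293T cells treated with DMSO-dissolved compounds for 16 hr at 37C and 5% CO2.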

[6] = molecular target: Estrogen receptor beta (Homo sapiens) (UniProt Q92731); assay: qHTS assay to identify small molecule antagonists of the estrogen receptor beta (ER-beta) signaling pathway (AID 1259378; active = well fitted inhibition curve with a large enough effect in the signal ratio in the repeat runs, not every such curve was filed as active; the % refers to the signal ratio)
Outline: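 Antagonist mode: compounds added to beta-lactamase reporter HEK293T ER-beta-UAS cells stimulated with E2 (1nM final), 16 hr at 37C. LiveBLAzer B/G FRET substrate, 2 hours room temperature, fluorescence read-out.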

[7] = qHTS assay to identify small molecule agonists of the androgen receptor (AR) signaling pathway in the presence of an antagonist - cell viability counter screen (AID 1259379);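 note: MDA-kb2 human breast cancer cells carrying an MMTV luciferase reporter; series mostly up to about 92 µM; nearly all actives have a fitted effect of over 25% in size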
Outline: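 Each compound was tested at 15 concentrations on MDA-kb2 cells in the presence of 3.0uM nilutamide. Viability was measured by CellTiter-Fluor fluorescence after a 16 hr incubation at 37C in a CO2-free atmosphere.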

[8] = qHTS assay to identify small molecule agonists of the estrogen receptor beta (ER-beta) signaling pathway - cell viability counter screen (AID 1259380); note: nearly all actives have a fitted effect of over 30% in size
Outline: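 Compounds dissolved in DMSO were pin-transferred onto ER-beta-UAS-bla HEK293T cells that had settled 6 hr, and exposure ran 16 hr at 37C. Following the reporter read, CellTiter-Glo luminescence after 30 min at room temperature indicated cytotoxicity.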

[9] = qHTS assay to identify small molecule antagonists of the estrogen receptor beta (ER-beta) signaling pathway - cell viability counter screen (AID 1259382);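 note: HEK293T cells carrying ER-beta-UAS-bla reporter stimulated with estradiol; series mostly up to about 92 µM; nearly all actives have a fitted effect of over 55% in size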
Outline: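 CellTiter-Glo ATP luminescence measured after the LiveBLAzer read in the same wells; ER-beta-UAS-bla HEK293T cells, 16 hr compound treatment with 1nM 17-beta-estradiol agonist at 37C, 5% CO2.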

[10] = molecular target: Estrogen receptor (Homo sapiens) (UniProt P03372); assay: qHTS assay to identify small molecule agonists of the estrogen receptor alpha (ER-alpha) signaling pathway in the presence of an antagonist (AID 1259383; calls by dose curve; note: top concentration of the series differs between compounds; nearly all actives have a fitted effect of over 15% in size)
Sequence of Estrogen receptor (Homo sapiens) (P03372 whole entry, looked up): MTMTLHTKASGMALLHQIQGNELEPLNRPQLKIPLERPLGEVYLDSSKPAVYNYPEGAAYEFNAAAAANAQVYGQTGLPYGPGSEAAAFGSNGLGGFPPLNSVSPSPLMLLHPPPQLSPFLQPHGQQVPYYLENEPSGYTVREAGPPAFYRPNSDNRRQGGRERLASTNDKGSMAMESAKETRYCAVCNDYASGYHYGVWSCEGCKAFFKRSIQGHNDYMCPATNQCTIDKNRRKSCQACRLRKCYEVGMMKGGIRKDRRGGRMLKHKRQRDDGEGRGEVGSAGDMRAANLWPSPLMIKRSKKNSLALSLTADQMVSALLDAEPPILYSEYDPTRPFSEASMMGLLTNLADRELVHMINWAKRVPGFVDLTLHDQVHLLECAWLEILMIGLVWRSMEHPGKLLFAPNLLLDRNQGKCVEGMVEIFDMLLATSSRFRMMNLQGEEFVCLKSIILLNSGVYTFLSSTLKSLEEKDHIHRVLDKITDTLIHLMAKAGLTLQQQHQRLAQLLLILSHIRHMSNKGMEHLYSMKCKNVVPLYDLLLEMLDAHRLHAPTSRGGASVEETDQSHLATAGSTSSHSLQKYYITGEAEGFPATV
Outline: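 Luminescent ERE-luciferase reporter, VM7Luc4E2 cells (endogenous ER-alpha); 10.0nM ICI-182,780 final; 15-point compound titration; 22hr at 37C; ONE-Glo, 30min RT.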

[11] = qHTS assay to identify small molecule agonists of the estrogen receptor alpha (ER-alpha) signaling pathway in the presence of an antagonist - cell viability counter screen (AID 1259386);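 note: series mostly up to about 92 µM; cells exposed to compounds for 22 h at 37 °C before the viability read; nearly all actives have a fitted effect of over 30% in size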
Outline: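 Using estrogen-depleted VM7Luc4E2 cells, the 15-concentration compound series was applied together with 10.0nM ICI-182,780 and incubated 22hr at 37C/5% CO2. Cell viability was then scored by CellTiter-Fluor.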

[12] = molecular target: Progesterone receptor (Homo sapiens) (UniProt P06401); assay: qHTS assay to identify small molecule agonists of the progesterone receptor (PR) signaling pathway (AID 1346784; calls by dose curve; note: nearly all actives have a fitted effect of over 30% in size; note: potency is the fitted concentration of half-maximal effect)
Sequence of Progesterone receptor (Homo sapiens) (P06401 whole entry, looked up): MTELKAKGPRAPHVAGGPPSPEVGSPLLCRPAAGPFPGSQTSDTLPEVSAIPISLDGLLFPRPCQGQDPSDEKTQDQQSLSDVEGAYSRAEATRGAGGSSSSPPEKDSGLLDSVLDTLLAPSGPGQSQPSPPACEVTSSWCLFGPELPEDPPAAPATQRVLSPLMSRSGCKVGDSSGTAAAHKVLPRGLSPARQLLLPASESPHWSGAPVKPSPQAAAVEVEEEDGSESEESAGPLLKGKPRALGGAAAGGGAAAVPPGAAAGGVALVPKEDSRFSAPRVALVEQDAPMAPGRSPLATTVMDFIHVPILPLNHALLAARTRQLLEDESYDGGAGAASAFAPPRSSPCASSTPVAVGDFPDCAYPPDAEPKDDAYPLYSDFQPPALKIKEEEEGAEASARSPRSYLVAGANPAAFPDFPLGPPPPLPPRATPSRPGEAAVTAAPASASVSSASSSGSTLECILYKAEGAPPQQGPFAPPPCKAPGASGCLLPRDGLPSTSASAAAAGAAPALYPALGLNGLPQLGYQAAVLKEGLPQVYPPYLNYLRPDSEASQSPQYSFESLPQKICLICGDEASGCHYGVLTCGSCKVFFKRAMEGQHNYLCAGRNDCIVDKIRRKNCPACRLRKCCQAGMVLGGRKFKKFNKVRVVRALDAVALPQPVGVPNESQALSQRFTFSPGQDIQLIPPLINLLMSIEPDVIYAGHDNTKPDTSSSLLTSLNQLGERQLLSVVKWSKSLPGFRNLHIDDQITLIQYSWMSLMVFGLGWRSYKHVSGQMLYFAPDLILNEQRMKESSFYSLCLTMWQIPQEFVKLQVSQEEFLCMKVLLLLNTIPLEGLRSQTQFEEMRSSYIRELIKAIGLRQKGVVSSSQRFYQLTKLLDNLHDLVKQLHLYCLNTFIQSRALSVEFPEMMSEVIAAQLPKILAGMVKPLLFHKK
Outline: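 The screen uses PR-UAS-bla HEK 293T cells in charcoal-stripped serum (2%). Compounds are applied for 16 hr at 37C after a 6 hr pre-incubation, and reporter activity is detected with a FRET beta-lactamase substrate after 2 hr at room temperature.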

[13] = molecular target: Progesterone receptor (Homo sapiens) (UniProt P06401); assay: qHTS assay to identify small molecule antagonists of the progesterone receptor (PR) signaling pathway (AID 1346795; active = well fitted inhibition curve with a large enough effect in the signal ratio in the repeat runs, not every such curve was filed as active; the % refers to the signal ratio)
Outline: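 After 6 hr plating at 37C in 2% stripped-serum medium, PR-UAS-bla HEK293T cells got compounds, then 1 nM R5020. Sixteen hours later, LiveBLAzer substrate was applied for 2 hr at room temperature and fluorescence was recorded.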

[14] = qHTS assay to identify small molecule agonists of the progesterone receptor (PR) signaling pathway - cell viability counter screen (AID 1346799; calls by dose curve; note: nearly all actives have a fitted effect of over 45% in size)
Outline: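 Viability was scored by ATP luminescence (CellTiter-Glo, 30 min, room temperature) in the same wells used for the reporter readout, after 16 hr compound exposure of PR-UAS-bla HEK293T cells.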

[15] = qHTS assay to identify small molecule antagonists of the TGF-beta/Smad signaling pathway - cell viability counter screen (AID 1346824); note: nearly all actives have a fitted effect of over 50% in size
Outline: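 Cytotoxicity counter-screen run in the same wells as the beta-lactamase Smad reporter read: CellTiter-Glo luminescence after 30 min at room temperature. HEK 293T SBE-bla cells had 5 hr compound exposure at 37 C with TGF-beta1 (0.25 ng/mL stock).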

[16] = qHTS assay to identify small molecule agonists of the TGF-beta/Smad signaling pathway - cell viability counter screen (AID 1346829); note: top concentration of the series differs between compounds; nearly all actives have a fitted effect of over 45% in size
Outline: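 In parallel with the Smad reporter read, viability of HEK 293T cells stably carrying SBE-bla is quantified by ATP luminescence following 5 hr compound treatment.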

[17] = qHTS assay to identify small molecule agonists or antagonists of the thyroid stimulating hormone receptor (TSHR) signaling pathway - wild type cell line counter screen (AID 1259384; calls by dose curve)
Outline: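 Counter screen in untransfected Hek293: compounds (15-point titration, triplicate) plus phosphodiesterase inhibitor Ro20-1724 added after 18 h plating; 30 min RT. Intracellular cAMP via competitive d2/cryptate immunoassay, 1 h incubation.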

[18] = molecular target: Thyrotropin receptor (Homo sapiens) (UniProt P16473); assay: qHTS assay to identify small molecule antagonists of the thyroid stimulating hormone receptor (TSHR) signaling pathway (AID 1259385; calls by dose curve; note: nearly all actives have a fitted effect of over 20% in size)
Sequence of Thyrotropin receptor (Homo sapiens) (P16473 whole entry, looked up): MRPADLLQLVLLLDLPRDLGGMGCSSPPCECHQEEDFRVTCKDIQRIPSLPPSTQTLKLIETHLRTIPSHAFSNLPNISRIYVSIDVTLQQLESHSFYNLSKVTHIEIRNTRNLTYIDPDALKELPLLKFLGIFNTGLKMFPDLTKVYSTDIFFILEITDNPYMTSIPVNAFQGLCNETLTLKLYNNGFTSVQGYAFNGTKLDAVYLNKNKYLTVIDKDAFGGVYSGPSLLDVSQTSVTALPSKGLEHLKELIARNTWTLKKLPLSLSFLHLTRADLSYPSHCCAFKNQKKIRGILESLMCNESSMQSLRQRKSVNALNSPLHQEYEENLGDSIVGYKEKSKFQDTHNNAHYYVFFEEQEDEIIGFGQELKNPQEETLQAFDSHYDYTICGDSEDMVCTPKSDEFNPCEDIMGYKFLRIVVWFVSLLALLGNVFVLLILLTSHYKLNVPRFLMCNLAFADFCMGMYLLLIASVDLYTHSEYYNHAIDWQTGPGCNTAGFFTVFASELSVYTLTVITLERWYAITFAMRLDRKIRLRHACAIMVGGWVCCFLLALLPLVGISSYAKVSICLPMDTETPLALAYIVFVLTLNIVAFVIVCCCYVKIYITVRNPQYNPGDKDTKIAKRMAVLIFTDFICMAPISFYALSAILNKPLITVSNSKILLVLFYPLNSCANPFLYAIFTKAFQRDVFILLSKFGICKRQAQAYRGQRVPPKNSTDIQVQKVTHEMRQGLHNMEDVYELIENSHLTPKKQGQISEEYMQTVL
Outline: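 Antagonist mode: compound-treated TSHR-expressing HEK293 cells were stimulated with 1.5 ng/mL TSH (final) in presence of Ro20-1724 for 30 min at RT. HTRF cAMP detection after 1 h; each compound tested at 15 concentrations, triplicate.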

[19] = qHTS assay to identify small molecule antagonists of the progesterone receptor (PR) signaling pathway - cell viability counter screen (AID 1346798); note: series mostly up to about 92 µM; nearly all actives have a fitted effect of over 50% in size
Outline: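 Viability was determined by ATP-based luminescence (CellTiter-Glo) in PR-UAS-bla HEK293T cells cultured in 2% charcoal-stripped serum and incubated 16 hr with compounds under R5020 stimulation.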

[20] = molecular target: Androgen receptor (Homo sapiens) (UniProt P10275); assay: qHTS assay to identify small molecule agonists of the androgen receptor (AR) signaling pathway in the presence of an antagonist (AID 1259381; calls by dose curve; note: nearly all actives have a fitted effect of over 15% in size)
Sequence of Androgen receptor (Homo sapiens) (P10275 whole entry, looked up): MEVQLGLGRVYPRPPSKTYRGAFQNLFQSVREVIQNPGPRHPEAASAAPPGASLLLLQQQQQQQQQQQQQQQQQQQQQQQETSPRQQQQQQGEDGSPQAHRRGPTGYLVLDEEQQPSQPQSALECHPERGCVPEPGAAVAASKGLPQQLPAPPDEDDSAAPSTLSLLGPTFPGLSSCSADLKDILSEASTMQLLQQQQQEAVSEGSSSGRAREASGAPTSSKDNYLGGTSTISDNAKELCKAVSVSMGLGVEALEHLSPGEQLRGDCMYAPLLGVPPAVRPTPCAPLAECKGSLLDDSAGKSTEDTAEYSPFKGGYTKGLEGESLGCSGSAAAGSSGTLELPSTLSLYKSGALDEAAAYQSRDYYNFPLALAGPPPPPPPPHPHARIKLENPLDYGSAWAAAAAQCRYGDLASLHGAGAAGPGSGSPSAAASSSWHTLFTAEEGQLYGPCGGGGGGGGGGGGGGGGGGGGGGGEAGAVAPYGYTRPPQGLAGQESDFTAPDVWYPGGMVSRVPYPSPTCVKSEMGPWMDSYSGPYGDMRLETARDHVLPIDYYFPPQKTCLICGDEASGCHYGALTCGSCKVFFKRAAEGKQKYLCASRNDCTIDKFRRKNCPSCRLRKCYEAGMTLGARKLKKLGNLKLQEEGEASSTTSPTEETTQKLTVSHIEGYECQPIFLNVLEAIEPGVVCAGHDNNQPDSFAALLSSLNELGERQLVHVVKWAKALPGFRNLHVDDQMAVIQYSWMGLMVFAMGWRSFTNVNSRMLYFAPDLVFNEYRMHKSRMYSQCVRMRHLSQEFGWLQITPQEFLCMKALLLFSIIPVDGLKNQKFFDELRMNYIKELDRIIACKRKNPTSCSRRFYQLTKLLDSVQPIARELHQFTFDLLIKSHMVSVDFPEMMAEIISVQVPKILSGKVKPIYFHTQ
Outline: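 Plated MDA-kb2 cells (3,000/well) were pre-incubated 5hr, given nilutamide (3.0uM final) or buffer, then dosed with compounds in DMSO at 15 concentrations. Luciferase activity was quantified by luminescence after 16hr at 37C.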

| SMILES | Potency [1] | Potency [2] | outcome [3] | Potency [4] | Potency [5] | outcome [6] | Potency [7] | outcome [8] | outcome [9] | outcome [10] | Potency [11] | Potency [12] | Potency [13] | Potency [14] | outcome [15] | outcome [16] | outcome [17] | outcome [18] | Potency [19] | outcome [20] |
| --- | --- | --- | --- | --- | --- | --- | --- | --- | --- | --- | --- | --- | --- | --- | --- | --- | --- | --- | --- | --- |
| CC(C)SCc1ccco1 | inactive | inactive | inactive | inactive | inactive | inactive | inactive | inactive | inactive | inactive | inactive | inactive | inactive | inactive | inactive | inactive | – | – | – | – |
| C=C[C@@H](C)CCC=C(C)C | inactive | inactive | inactive | inactive | inactive | inactive | inactive | inactive | inactive | – | inactive | inactive | inactive | inactive | inactive | inactive | inactive | inactive | – | – |
| CCCCC/C=C/CC(=O)OC | inactive | inactive | inactive | inactive | inactive | inactive | inactive | inactive | inactive | – | inactive | inactive | – | inactive | inactive | inactive | inactive | inactive | inactive | – |
| O=S1(=O)CCCC1 | inactive | inactive | inactive | inactive | inactive | inactive | inactive | inactive | inactive | inactive | – | inactive | – | inactive | inactive | inactive | – | – | – | – |
| O=CN1CCOCC1 | inactive | inactive | inactive | inactive | inactive | inactive | inactive | inactive | inactive | inactive | inactive | inactive | inactive | inactive | inactive | inactive | inactive | inactive | inactive | inactive |
| CCCO | inactive | inactive | inactive | inactive | inactive | inactive | inactive | inactive | inactive | inactive | inactive | inactive | inactive | inactive | inactive | inactive | – | – | inactive | – |
| O=C(c1ccc2c(c1)C(=O)OC2=O)c1ccc2c(c1)C(=O)OC2=O | inactive | inactive | inactive | inactive | inactive | inactive | inactive | inactive | inactive | – | inactive | inactive | inactive | inactive | inactive | inactive | inactive | inactive | inactive | – |
| CC(=O)OC(C(=O)c1ccccc1)c1ccccc1 (configuration not stated) | inactive | inactive | inactive | inactive | inactive | inactive | inactive | inactive | inactive | inactive | inactive | inactive | inactive | inactive | inactive | inactive | inactive | inactive | inactive | inactive |
| CN=C(NC#N)NCCSCc1csc(N=C(N)N)n1 | inactive | inactive | inactive | inactive | inactive | inactive | inactive | inactive | inactive | inactive | inactive | inactive | – | – | inactive | inactive | inactive | inactive | – | – |
| CCCCCCCCCCCCOC(C)=O | inactive | inactive | inactive | inactive | inactive | inactive | inactive | inactive | inactive | inactive | – | inactive | inactive | inactive | inactive | inactive | inactive | inactive | inactive | – |
| CCOC(=O)C(C)(C)C | inactive | inactive | inactive | inactive | inactive | inactive | inactive | inactive | inactive | inactive | inactive | 12.3 µM (active) | inactive | inactive | inactive | inactive | inactive | inactive | inactive | – |
| NC(=O)NC(=O)Cc1ccccc1 | inactive | inactive | inactive | inactive | inactive | inactive | inactive | inactive | inactive | inactive | inactive | inactive | inactive | inactive | inactive | inactive | inactive | inactive | inactive | – |
| CCCCOC(=O)[C@@H](C)Oc1ccc(Oc2ccc(C(F)(F)F)cn2)cc1 | inactive | inactive | inactive | inactive | inactive | inactive | inactive | inactive | inactive | inactive | inactive | inactive | inactive | inactive | inactive | inactive | inactive | – | inactive | – |
| NCCc1ccn[nH]1 | inactive | inactive | inactive | inactive | inactive | inactive | inactive | inactive | inactive | inactive | inactive | inactive | inactive | inactive | inactive | inactive | inactive | inactive | – | – |
| SCCSCCS | inactive | inactive | inactive | inactive | inactive | inactive | inactive | inactive | inactive | – | inactive | inactive | inactive | inactive | inactive | inactive | inactive | inactive | inactive | – |
| Cc1ccccc1N1CCN(CCc2nnc3n2CCCC3)CC1 | inactive | inactive | inactive | inactive | inactive | inactive | inactive | inactive | inactive | – | inactive | inactive | inactive | – | inactive | inactive | inactive | inactive | inactive | – |
